Where “and” joins values, the source holds several entries; their conditions need not be identical. Equal entries are not always repeated. Out of some 16,000 compounds screened, about 4,000 (25%) were called active. Inconclusive results (about 26%) are left out. Calls follow the shape of the dose curve; as a rule, active = well fitted curve in the direction sought with a large enough effect; inconclusive = small, poorly fitted or top-dose-only effect, or effect the other way; inactive = no such curve, though single readings can be large or run the other way. These entries were drawn from the full list.

Consider 66 compounds from PubChem BioAssay AID1851 (National Center for Advancing Translational Sciences (NCATS), 2009).
% is scaled to controls: 0 for no effect and ±100 for the full control effect.

The target in the assay is Cytochrome P450 2C9 (Homo sapiens) (UniProt P11712). Briefly: Cytochrome panel assay with activity outcomes. Conditions: recombinant CYP, pro-luciferin dealkylation, luminescence, p450-cyp2c9; series mostly up to 57.1 µM; activity, negative = inhibition: at the top concentration.
Cytochrome P450 2C9 (Homo sapiens), sequence (P11712 whole entry, looked up): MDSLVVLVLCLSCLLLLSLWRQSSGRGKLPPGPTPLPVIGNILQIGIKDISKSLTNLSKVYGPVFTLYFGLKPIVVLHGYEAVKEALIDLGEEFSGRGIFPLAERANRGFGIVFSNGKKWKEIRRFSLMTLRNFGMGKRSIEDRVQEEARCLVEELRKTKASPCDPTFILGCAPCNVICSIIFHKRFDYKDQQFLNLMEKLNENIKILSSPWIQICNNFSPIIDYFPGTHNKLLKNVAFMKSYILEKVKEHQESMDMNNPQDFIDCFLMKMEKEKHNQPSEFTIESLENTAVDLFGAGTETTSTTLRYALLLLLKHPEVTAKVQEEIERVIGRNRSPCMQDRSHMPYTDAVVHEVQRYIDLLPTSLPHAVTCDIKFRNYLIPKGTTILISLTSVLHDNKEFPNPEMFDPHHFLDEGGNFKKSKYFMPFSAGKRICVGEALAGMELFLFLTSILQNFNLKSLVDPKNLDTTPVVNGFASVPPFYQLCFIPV
As for `O=S(=O)(C[C@H](O)C(Cl)(Cl)Cl)NNc1ccccc1`, the activity, negative = inhibition is -2.23% [at 11.4 µM] (inactive). Regarding `CCCCCC1=C2CNC(CC(C)C)(C(=O)OC)C=C2C(C)C1=O` (stereo unspecified), the AC50 is 3.16 µM (active).

On to `CCOc1cc(NC(=S)Nc2ccccc2)c(OCC)cc1NC(=O)c1ccc(OC)cc1`, for which the AC50 was 1.78 µM (active). `O=C(COc1ccccc1C(=O)N/N=C\c1ccc(O)c(O)c1)N/N=C/c1ccc(O)c(O)c1`: the AC50 is 12.6 µM (active). As to `CCCCCN(CCCCC)C(=O)[C@H](CCC(=O)O)NC(=O)c1ccc(Cl)c(Cl)c1`, the AC50 was 3.98 µM (active) and 1 µM (active).

As for `O=C(Nc1cccc(F)c1)N1CCCC2(CCN(C(=O)c3cc(C(F)(F)F)cc(C(F)(F)F)c3)CC2)C1`, the “activity, negative = inhibition” value is 25.9% (inactive). Still for that read-out and setting: the same measure for `O=C(O)[C@@H]1CCCN1Cc1ccc2c(c1)OCO2`: -5.38% [at 11.4 µM] (inactive). `COCCn1c(=O)[nH]c2cc(C(=O)N3CCN(c4ccccc4OC)CC3)ccc2c1=O`: the AC50 was 7.94 µM (active). `COc1cccc(Nc2ncc3nc(C)c(=O)n(CCC#N)c3n2)c1`: the “activity, negative = inhibition” value is -1.51% (inactive). On to `COc1ccc([C@@H](Nc2ncccn2)c2cc3c(cc2O)OCO3)cc1`, for which the AC50 was 3.16 µM (active). Take `CCCC(=O)Nc1ccc(C(=O)/C=C/c2ccc(SC)cc2)cc1`: the concentration at half-maximal activity (AC50) is 1.78 µM (active). `Cn1nc(-c2ccc(N3CCOCC3)c(NS(=O)(=O)c3ccc(Cl)cc3)c2)c2ccccc2c1=O`: the AC50 was 1 µM (active). For the compound `O=C(CNCCO)N1CCc2ccccc21`, the “activity, negative = inhibition” value was -2.25% (inactive). Same read-out and setting: the result for `C=CC[C@@H](C(=O)O)c1ccccc1` reads -1.11% [at 11.4 µM] (inactive).

Consider `Cn1c(=O)c(-c2ccc(Cl)cc2)nc2cnc(Nc3ccccc3)nc21`, for which the “activity, negative = inhibition” value is -0.31% (inactive). As for `Cn1c(-c2ccccc2)cnc1N`, the “activity, negative = inhibition” value is 5.03% (inactive). Regarding `O=C(NCCc1ccc(Cl)cc1)c1ncn[nH]1`, the “activity, negative = inhibition” value was -28.4% (inactive). Consider `O=C(c1cnccn1)N1CCC[C@@]2(CCN(C(c3ccccc3)c3ccccc3)C2)C1`, for which the AC50 entry is “inactive”. Consider `O=C(NNC(=O)C1CC(c2cccnc2)=NO1)Nc1cccc(F)c1` (stereo unspecified), for which the “activity, negative = inhibition” value is -21.9% (inactive). For the compound `O=C(c1ccc(CN2CCc3ccccc3C2)cc1)N1CCc2ccccc2C1`, the “activity, negative = inhibition” value is -19.2% (inactive). The same measure, in the same setting: the same measure for `COCCCNC(=O)C1C2C=CC3(CN(Cc4ccc(C)cc4)C(=O)C13)O2` (stereo unspecified): 9.83% (inactive). For `COC(=O)C1CC1C(NC(=O)[C@@H]1CCCN1)c1ccccc1` (stereo partly specified), the “activity, negative = inhibition” value is -23.5% (inactive). With `COc1ccc(CCN2C(=O)C(Oc3ccccc3C)C2c2ccc3c(c2)OCO3)cc1OC` (stereo unspecified), the AC50 was 7.94 µM (active). For `Cc1ccc(Cn2cnc3c(nnn3Cc3ccc(Cl)cc3)c2=O)cc1`, the “activity, negative = inhibition” value is 4.68% (inactive). Same read-out and setting: the result for `COc1ncc2nc(-c3ccccc3)c(=O)n(-c3ccccc3)c2n1` reads -13.9% (inactive); that for `CC(C)(C)Cn1nc(-c2ccc(Cl)cc2)c2c(N)ncnc21`, -0.489% (inactive). For the compound `O=C(O)/C=C\c1cnc[nH]1`, the “activity, negative = inhibition” value was 3.56% (inactive).

In the case of `O=C(/C=C/c1ccco1)NC(=S)Nc1ccc(N2CCOCC2)c(Cl)c1`, the AC50 is 4.47 µM (active). On to `Cc1c2cccc(Sc3ccccc3)c2c2c3c(cccc13)[S+](c1ccccc1)C2` (stereo unspecified), for which the AC50 was 2.51 µM (active). As for `CC1(C)OC(=O)C(=CNc2cccc(O)c2)C(=O)O1`, the “activity, negative = inhibition” value was 27.7% (inactive).

On to `Cc1ccc(S(=O)(=O)NCCSc2nnnn2C)cc1`, for which the “activity, negative = inhibition” value was -21.7% (inactive). `C=CCn1c(SCc2ccccc2)nc2scc(-c3ccc(C)o3)c2c1=O`: the “activity, negative = inhibition” value was -16.8% (inactive).

Turning to `CC(/C=N/n1c(-c2cccnc2)n[nH]c1=S)=C\c1ccccc1`, the concentration at half-maximal activity (AC50) is 10 µM (active). For `CN(CC(=O)O)CC(=O)O`, the activity, negative = inhibition was -7.68% [at 11.4 µM] (inactive). On the same count and under the same terms, the same measure for `O=S(=O)(O)C1CCNCC1`: 13.8% (inactive). Turning to `Cc1ccc(/C=C/C2=Cc3c(sc(NC(=O)CSc4n[nH]c(N)n4)c3C#N)C(C)(C)C2)o1`, the half-maximal activity concentration (AC50) is 2.82 µM (active). Same read-out and setting: the same measure for `N#C/C(=N\O)c1nc(-c2ccccc2)cs1`: 22.4 µM (active); for `COC(=O)[C@@]1(Cc2ccc(F)cc2)[C@H]2c3cc(C(=O)N(C)C)n(CCCNc4ccc(C(F)(F)F)cc4Cl)c3C[C@H]2CN1C(=O)c1ccccc1`: 20 µM (active). On the same count and under the same terms, the same measure for `O=c1c2ccccc2nc(SCc2ccccc2Cl)n1Cc1ccccc1`: 1.26 µM (active). With `O=C(Nc1ccc2oc(=O)c(C(=O)O)cc2c1)Oc1ccccc1`, the activity, negative = inhibition was -10.6% [at 11.4 µM] (inactive).

Take `COc1ccc(-c2cc(C(F)(F)F)nc(NC3CCCC3)n2)cc1OC`: the AC50 was 7.94 µM (active).

With `CC(=O)Nc1c(I)c(C(=O)N[C@H]2[C@@H](O)[C@H](O)[C@H](CO)O[C@@H]2O)c(I)c(N(C)C(C)=O)c1I`, the “activity, negative = inhibition” value was 12.3% [at 25.6 µM] (inactive). The same measure, in the same setting: the result for `Cc1c(C=NCCOCc2ccccc2)cnn1C` reads -83.6% (inactive). As to `O=C1C2=C(Nc3cc([N+](=O)[O-])ccc3N2)O[C@@H]1c1c[nH]c2ccc(COc3ccccc3)cc12`, the activity, negative = inhibition is -16.4% [at 11.4 µM] (inactive).

Regarding `CN(Cc1ccco1)c1cc(-c2ccccc2C(F)(F)F)ncn1`, the activity, negative = inhibition is 9.45% [at 2.29 µM] (inactive). For `CCOC(=O)CNS(=O)(=O)c1cc(-c2nn(C)c(=O)c3ccccc23)ccc1C`, the AC50 is 0.316 µM (active). For `COc1ccccc1CN1CCCC2(CCN(C(C)=O)CC2)C1`, the “activity, negative = inhibition” value was 1.14% (inactive). As for `Cc1onc(-c2ccccc2)c1C(=O)NCCc1c[nH]c2ccccc12`, the AC50 is 3.98 µM (active).

Take `O=P(O)(CCc1ccccc1)C(O)c1ccccc1` (stereo unspecified): the “activity, negative = inhibition” value is -12.9% (inactive). As for `Cc1ccc(S(=O)(=O)N[C@H]2COC(=O)[C@H](C)COC(=O)[C@H](C)NC(=O)C/C=C\[C@H]2C)cc1`, the activity, negative = inhibition is 2.34% [at 11.4 µM] (inactive).

With `O=C(NNC(=S)NC(=O)c1cccnc1)c1ccccc1`, the AC50 is 5.62 µM (active). On to `CCCCC[C@H](CC(=O)NO)C(=O)N[C@@H](C(=O)N1CCC[C@H]1CO)C(C)C`, for which the “activity, negative = inhibition” value was 21.9% (inactive). On to `COc1ccccc1CNCC(O)(c1ccc(Cl)cc1)c1ccc(Cl)cc1`, for which the concentration at half-maximal activity (AC50) is 15.8 µM (active).

`CSCCC(NC=C1C(=O)OC(C)(C)OC1=O)C(=O)O` (stereo unspecified): the “activity, negative = inhibition” value was -18.8% (inactive). `CCCc1[nH]nc2c1C(c1ccncc1)C(C#N)=C(N)O2` (stereo unspecified): the AC50 was 2.51 µM (active). In the case of `O=S(=O)(c1ccccc1)N1CCC2(CC1)CN(Cc1ccccc1)C2`, the “activity, negative = inhibition” value is 1.78% (inactive). The same measure, in the same setting: the result for `CCOc1ccc(N2C(=O)/C(=C/c3cccs3)N(CC(=O)OC)C2=S)cc1` reads 29.2% (inactive). Consider `Cc1c(Nc2ncccc2C(=O)O)cccc1C(F)(F)F`, for which the “activity, negative = inhibition” value is -20.5% [at 25.6 µM] (inactive). On the same count and under the same terms, the result for `C/C(CCN1CCCCc2nc(C)c(C)cc21)=N\O[C@@H](C)CN1CCCc2nc(C)c(C)cc21` reads -5.53% [at 11.4 µM] (inactive). As for `O=C(O)C1=CC(=C(c2ccc(O)c(C(=O)O)c2)c2ccc(O)c(C(=O)O)c2)C=CC1=O`, the AC50 was 15.8 µM (active). With `Cc1noc(C)c1C(=O)N1CCC2(CCCN(Cc3ccccc3)C2)CC1`, the “activity, negative = inhibition” value is 10.1% (inactive). `O=C(O)C(Cl)(c1ccccc1)c1ccccc1`: the activity, negative = inhibition is -22.8% [at 11.4 µM] (inactive). For `Cc1n[nH]c(=O)[nH]c1=O`, the activity, negative = inhibition is -0.473% [at 25.6 µM] (inactive).

For `COC(=O)c1ccc(NC(=S)N2CCN(Cc3cccc(C)c3)CC2)cc1`, the AC50 is 25.1 µM (active).

With `COc1cccc(-c2ccc3ncnc(N4CCOCC4)c3c2)c1`, the activity, negative = inhibition is -6.77% [at 2.29 µM] (inactive). On to `CCCC1S/C(=N/N=C/c2ccc(OC)cc2)N(Cc2ccc(OC)cc2)C1=O` (stereo unspecified), for which the AC50 is 15.8 µM (active).

By AC50 is commonly meant the concentration giving half of the maximal activity seen.
